# Data from PubChem BioAssay (Tox21).
# Records with an inconclusive call do not appear. A call without a number means that no potency is given here. Values without a mark were called inactive. Active and inactive are the calls of the source. Calls come from the whole dose curve; as a rule, active = well fitted curve in the direction sought with a large enough effect in the repeat runs; inconclusive = weak or mixed curves; inactive = no such curve, though single readings can be large; an effect the other way counts as inactive or inconclusive.
# Experiments:
# [1] = qHTS assay to identify small molecule antagonists of the estrogen related receptor (ERR) signaling pathway from Tox21 library - cell viability counter screen (AID 1224834); conditions: ERR reporter cells viability, CellTiter-Fluor, 17.5 h; series mostly up to 92.4 µM; note: nearly all actives have a fitted effect of over 30% in size
# In short: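 Cytotoxicity of test substances is gauged in the same ERR cells used for the antagonist screen, after 17.5 h of compound treatment at 37 C, by CellTiter-Fluor fluorescence measured after 30 min.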
# [2] = target: Luciferin 4-monooxygenase (Photinus pyralis) (UniProt P08659); assay: qHTS assay to identify small molecule inhibitors of firefly luciferase (AID 1224835); note: nearly all actives have a fitted effect of over 25% in size; conditions: purified P. pyralis luciferase, luminescence inhibition; series mostly up to 115 µM
# In short: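 Inhibition of purified Photinus luciferase is measured by luminescence. Substrate levels (D-luciferin, ATP) sit at their KM values. Each compound is tested in a concentration series.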
# [3] = qHTS assay to identify small molecule agonists of the constitutive androstane receptor (CAR) signaling pathway - cell viability counter screen (AID 1224836); conditions: HepG2-CYP2B6-hCAR viability, CellTiter-Fluor, 23 h, PK11195 added to every well; series mostly up to 92.4 µM; note: nearly all actives have a fitted effect of over 45% in size
# In short: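 Cells were seeded and incubated 4 hrs. Compounds were added across 15 concentrations together with PK11195 at 0.75 uM final. Plates were incubated 23 hrs at 37 C. CellTiter-Fluor was added and fluorescence measured.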
# Potency is the fitted concentration of half-maximal effect.
# Sequence of Luciferin 4-monooxygenase (Photinus pyralis) (P08659 whole entry, looked up): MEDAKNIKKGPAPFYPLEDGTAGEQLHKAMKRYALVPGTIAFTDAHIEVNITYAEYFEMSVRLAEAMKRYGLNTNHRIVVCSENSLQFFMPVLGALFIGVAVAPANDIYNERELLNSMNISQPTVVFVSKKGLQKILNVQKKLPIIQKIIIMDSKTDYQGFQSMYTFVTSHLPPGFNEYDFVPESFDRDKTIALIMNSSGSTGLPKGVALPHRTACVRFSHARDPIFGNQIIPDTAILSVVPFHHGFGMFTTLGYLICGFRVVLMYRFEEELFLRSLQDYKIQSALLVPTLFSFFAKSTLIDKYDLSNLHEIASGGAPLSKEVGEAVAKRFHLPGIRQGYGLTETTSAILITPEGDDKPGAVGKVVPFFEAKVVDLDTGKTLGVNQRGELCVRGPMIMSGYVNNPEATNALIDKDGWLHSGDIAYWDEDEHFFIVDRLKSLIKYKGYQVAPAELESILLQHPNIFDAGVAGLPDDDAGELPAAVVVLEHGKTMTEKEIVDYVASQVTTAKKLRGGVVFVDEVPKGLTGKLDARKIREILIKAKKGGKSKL
compound,measurement,setting,value
N#Cc1ccc(C/C(=N/NC(=O)Nc2ccc(OC(F)(F)F)cc2)c2cccc(C(F)(F)F)c2)cc1,Potency,[1],inactive
same,Potency,[2],inactive
same,Potency,[3],inactive
CC(c1cc(C(C)(C)C)cc(C(C)(C)C)c1O)c1cc(C(C)(C)C)cc(C(C)(C)C)c1O,Potency,[1],inactive
same,Potency,[3],inactive
COC(=O)c1ccc([N+](=O)[O-])cc1,Potency,[1],inactive
same,Potency,[3],inactive
O=c1cc[nH]cc1,Potency,[1],inactive
same,Potency,[2],inactive
same,Potency,[3],inactive
CCN(CC)c1ccc(C=O)c(O)c1,Potency,[1],inactive
same,Potency,[3],inactive
CCOC(=O)[C@H](C)O,Potency,[1],inactive
same,Potency,[2],inactive
same,Potency,[3],inactive
O=C(Nc1ccccc1)c1cc(Cl)ccc1O,Potency,[1],15.4 µM (active)
same,Potency,[3],24.3 µM (active)
CCOC(=O)OC(=O)OCC,Potency,[1],inactive
same,Potency,[2],inactive
same,Potency,[3],inactive
c1ccc(-c2ccc(C(c3ccccc3)n3ccnc3)cc2)cc1 (configuration not stated),Potency,[1],33.5 µM (active)
same,Potency,[3],inactive
O=C1OC(=O)c2cc(-c3ccc4c(c3)C(=O)OC4=O)ccc21,Potency,[1],inactive
same,Potency,[3],inactive
NC(=O)c1ccccc1Cl,Potency,[1],inactive
same,Potency,[2],inactive
same,Potency,[3],inactive
O=C1C=CC(=O)N1c1cccc(N2C(=O)C=CC2=O)c1,Potency,[1],54.5 µM (active)
same,Potency,[3],61.1 µM (active)
O=C1OCc2ccccc21,Potency,[1],inactive
same,Potency,[2],inactive
same,Potency,[3],inactive
CCc1cccc(CC)c1,Potency,[1],inactive
same,Potency,[2],inactive
same,Potency,[3],inactive
CCCCCc1ccc(O)cc1,Potency,[1],inactive
same,Potency,[2],56.4 µM (active)
same,Potency,[3],inactive
CC(CC(C)(C)C)CC(C)(C)CC(C)(C)C (configuration not stated),Potency,[1],inactive
same,Potency,[3],inactive
Cc1ccc(C2OC[C@@H]3OC(c4ccc(C)cc4)O[C@H]([C@H](O)CO)[C@@H]3O2)cc1 (some centres not stated),Potency,[1],inactive
same,Potency,[3],inactive
Cc1cccc2c1ccc1ccccc12,Potency,[1],inactive
same,Potency,[3],inactive
Cc1cc(Br)ccc1NC(=O)CCl,Potency,[1],19.3 µM (active)
same,Potency,[3],48.6 µM (active)
CO[Si](OC)(c1ccccc1)c1ccccc1,Potency,[1],inactive
same,Potency,[3],inactive
CCCCCCCCCCCCS(=O)(=O)Cl,"viability change, negative = cytotoxic",[1],-1.38% [at 19 µM]
same,"viability change, negative = cytotoxic",[3],14.3% [at 19 µM]
[Cl][Dy]([Cl])[Cl],Potency,[1],inactive
same,Potency,[3],inactive
COc1cc(OC)nc(NC(=O)NS(=O)(=O)Nc2ccccc2C(=O)N(C)C)n1,Potency,[1],inactive
same,Potency,[3],inactive
CC(C)=NNC(N)=S,Potency,[1],inactive
same,Potency,[3],inactive
C=C1CC[C@H]2O[C@]2(C)CC[C@@H]2[C@@H]1CC2(C)C,Potency,[1],inactive
same,Potency,[3],inactive
Oc1ccc2c(c1)CCC2,Potency,[1],inactive
same,Potency,[2],inactive
same,Potency,[3],inactive
CCN(CCC#N)c1ccc(N=Nc2ccc([N+](=O)[O-])cc2)cc1,Potency,[1],inactive
same,Potency,[2],inactive
same,Potency,[3],inactive
CCn1c2ccccc2c2ccccc21,Potency,[1],inactive
same,Potency,[3],inactive
C/C(=N\[Si](C)(C)C)O[Si](C)(C)C,Potency,[1],inactive
same,Potency,[3],inactive
O=C1c2ccccc2C(=O)c2c(Cl)cccc21,Potency,[1],inactive
same,Potency,[3],inactive
O=C(c1ccccc1)c1ccc(Cl)cc1,Potency,[1],inactive
same,Potency,[3],inactive
CC(=O)CC(N)=O,Potency,[1],inactive
same,Potency,[3],inactive
Brc1cc(Br)cc(Br)c1,Potency,[1],inactive
same,Potency,[2],inactive
same,Potency,[3],inactive
CCC(O)CO (configuration not stated),Potency,[1],inactive
same,Potency,[3],inactive
O=C1CCC/C=C\CCCCCCCCCC1,Potency,[1],inactive
same,Potency,[2],inactive
same,Potency,[3],inactive
O=C(NCc1ncc(C(F)(F)F)cc1Cl)c1c(Cl)cccc1Cl,Potency,[2],inactive
same,Potency,[3],inactive
Nc1ccc(Cl)c([N+](=O)[O-])c1,Potency,[2],inactive
same,Potency,[3],inactive
CCCCCCCC1CCC(=O)O1 (configuration not stated),Potency,[2],inactive
COc1ccc2ccccc2c1,Potency,[2],inactive
CC1=CC[C@@H](C(C)(C)O)CC1,Potency,[2],inactive
same,Potency,[3],inactive
C/C=C/C(=O)C1=C(C)C=CCC1(C)C,Potency,[1],inactive
same,Potency,[3],inactive
ClC(c1ccccc1)(c1ccccc1)c1ccccc1,Potency,[2],inactive
same,Potency,[3],inactive
Clc1cccc(Cl)n1,Potency,[1],inactive
same,Potency,[3],inactive
CCCCCCCC/C=C\CCCCCCCC(=O)N(CCO)CCO,Potency,[2],inactive
CC(=O)Nc1ccc(N=Nc2cc(C)ccc2O)cc1,Potency,[2],3.17 µM (active)
Nc1ccc(N)c([N+](=O)[O-])c1,Potency,[2],35.6 µM (active)
Nc1cc([N+](=O)[O-])cc(Cl)c1O,Potency,[2],inactive
same,Potency,[3],inactive
O=C1Cc2ccccc2C1,Potency,[2],inactive
CCOc1ccc([N+](=O)[O-])cc1,Potency,[3],inactive
CCC(C)(C)c1ccc(CC(C)CN2C[C@@H](C)O[C@@H](C)C2)cc1 (some centres not stated),Potency,[3],inactive
CCOC(=O)C1=NN(c2ccc(Cl)cc2Cl)C(C)(C(=O)OCC)C1 (configuration not stated),Potency,[2],inactive
same,Potency,[3],inactive
C=Cc1ccncc1,Potency,[1],inactive
same,Potency,[3],inactive
CC(C)(C)c1ccc(OC2CCCCC2O)cc1 (configuration not stated),Potency,[3],inactive
CCN(CC)c1ccc(C=O)cc1,Potency,[1],inactive
same,Potency,[3],inactive
CC(C)c1ccc2sc3ccccc3c(=O)c2c1,Potency,[1],inactive
same,Potency,[3],inactive
C=C1C(CCl)(CCl)C2(Cl)C(Cl)C(Cl)C1(Cl)C2(Cl)Cl (configuration not stated),Potency,[2],inactive
same,Potency,[3],inactive
O=C1OC2(c3ccccc31)c1ccc(O)c(Br)c1Oc1c2ccc(O)c1Br,Potency,[2],35.6 µM (active)
O[Si](c1ccccc1)(c1ccccc1)c1ccccc1,Potency,[2],inactive
same,Potency,[3],inactive
CCCCCCCCCCCCN1CCCC1=O,Potency,[2],44.8 µM (active)
same,Potency,[3],inactive
CCCCCCCCCC[N+](C)(CCCCCCCCCC)CCC[Si](OC)(OC)OC,Potency,[2],79.6 µM (active)
same,Potency,[3],inactive
C/C=C/C(=O)OCC(C)C,Potency,[1],inactive
same,Potency,[3],inactive
Nc1ccc(F)c([N+](=O)[O-])c1,Potency,[3],inactive
O=C1OC(O)C(C(Cl)Cl)=C1Cl (configuration not stated),Potency,[3],inactive
Cc1c(Cl)c(=O)oc2cc(O)ccc12,Potency,[2],inactive
